# Target: DPM2
# Assay: pooled miR-30 sensor sort-seq; sequence = guide strand
# Details: shRNA
row,Sequence,sensor-assay potency score (higher = more potent)
1,TACTTGTGGATGACATGCTGAC,-0.0583
2,ATACTTGTGGATGACATGCTGA,-0.113
3,TCTCTTGGTCTTCAGCATCACA,-1.19
4,TAGGTGAAGATGATCAGGCTAA,0.29

# Target: DPP3
# Assay: as above
# Details: shRNA
row,Sequence,sensor-assay potency score (higher = more potent)
1,TTCCTTACGCAGCAGCACCGTG,-1.18
2,TCGTCCTGTACGAAGAGCTTGC,-0.841
3,TCGACCTCTTTGAAGAGCCGGG,-0.473
4,TGAAGCTCTCTATATACTGGGC,-0.35
5,AAGATCTCCAGCACTTGCGGGT,-0.379
6,TTGTCCTTCTCAAAGGTTGGGG,-0.0545
7,TTGTAGTTGCCCATGTTGGAGT,-1.16
8,AAGTTGGGAACAAACTTGGTGT,-0.148
9,TGTTGGAGTAAACACCCGCGGC,-1.37
10,TAGTTGGGGATGTTGATGCCGG,-0.85
11,TTGGTGTCACCAAAGGACTTGT,-0.525
12,TTGTCCTGGATCCAGAAGCGGG,-1.46

# Reference: the OligoGym collection
